Drawing on PubChem BioAssay (NCI), this text covers growth for 38 compounds.

The structures appear in SMILES notation. About 83,000 compounds went through this panel and 20% of them were active in at least one assay; those are over-represented in the sample as a whole.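 In brief: 96-well plates, 48 h treatment, single concentration, percent growth endpoint.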 Activity calls are given as the source filed them. Rule for the calls: active = growth percent below 10; inactive = the rest.

For one assay, the system named is NCI-H23 lung. The assay is described as follows: NCI-60 one-dose screen, 48 h (100 = growth as untreated, 0 = no growth, -100 = all killed). Conditions: 10 µM unless noted.
With `NC1=NC(c2cccc(Br)c2)c2sc3ccc(Cl)cc3c2N1` (stereo unspecified), the growth was 86.3% (inactive).
On the same count and under the same terms, with `CCCCn1c(-c2ccc(-c3nc(-c4ccc(Cl)cc4)no3)cc2)nc(-c2ccccc2)c1-c1ccccc1` the figure was 68.2% (inactive); with `CCc1ccccc1-n1c(N)c(C#N)c(-c2ccc(Cl)cc2)c(C#N)c1=O`, 107% (inactive); with `Cc1ccc(/C=N\NC(=O)c2[nH]c3ccc(F)cc3c2-c2ccccc2)cc1`, 38% (inactive).
Same read-out and setting: the value for `COc1ccc(/C=C/c2c(C(=O)/C=C/c3ccc(C(F)(F)F)cc3)c(C)nc3ccccc23)cc1` was -23% (active).
On the same count and under the same terms, the value for `Cc1c(C(=O)/C=C/Nc2c(Cl)cc(S(N)(=O)=O)cc2Cl)sc2nc3ccccc3n12` was 99.8% (inactive); that for `CC(=O)N1N=C(c2ccc(Nc3nc(Nc4ccc(F)cc4)nc(Nc4ccc(Cl)cc4)n3)cc2)CC1c1ccc(Cl)cc1` (stereo unspecified) was 84.6% (inactive).
As to `COc1ccccc1/C=C1\Oc2cc(OCCN3CCC(Cc4ccccc4)CC3)ccc2C1=O`, the growth is 93.9% (inactive).
Same read-out and setting: the value for `Cc1nc2ccccc2c(/C=C/c2ccccc2)c1C(=O)/C=C/c1ccc(C(F)(F)F)cc1` was -33.6% (active); that for `Cc1[nH]c(C(=O)Nc2ccc(C(=O)N3CCNCC3)cc2OC(C)C)c(Cl)c1Cl` was 90.7% (inactive); that for `CN1C(=O)N(C)C2Nn3c(s/c(=C\c4ccccc4)c3=O)=NC21` (stereo unspecified) was 101% (inactive).
Still for that read-out and setting: the value for `COc1ccc([C@H]2c3cc(OC)c(OC)cc3C=C(C=O)C2CO)cc1OC` (stereo partly specified) was 62.8% (inactive); that for `O=c1n(Cc2ccc3ccccc3c2)ccn1Cc1ccc2ccccc2c1` was 91% (inactive).
Same read-out and setting: the value for `N/C(=N\c1nc2ccccc2s1)NC(=O)Nc1cccc2ccccc12` was 29.6% (inactive); that for `O=C(N=c1oc2ccccc2cc1-c1cc2ccccc2[nH]1)Nc1ccc(Cl)cc1` was 86.2% (inactive); that for `Fc1cc(-c2nnc3sc(-c4ccc(Cl)cc4Cl)nn23)c(Cl)cc1Cl` was 83% (inactive).
For `CSc1ccc2c(c1)c(CCN)c(C)n2Cc1ccc(Cl)c(Cl)c1`, the growth was -89.7% (active).
Still for that read-out and setting: with `OC(c1ccccc1)C(NC(Cc1ccccc1)c1ccccc1)c1ccccc1` (stereo unspecified) the figure was 81.8% (inactive); with `O=C(/C=C/c1ccc([N+](=O)[O-])o1)NNC(=O)c1cc2ccccc2cc1O`, 6.76% (active); with `CCCCCCCCCCCCCCCCCCOc1ccccc1CC(=O)OCC[N+](CC)(CC)CC`, 13.1% (inactive).
In the case of `Cc1c(C(=O)NCCN2CCOCC2)cn2ncnc(Oc3ccc(NC(=O)Nc4ccc(Cl)c(C(F)(F)F)c4)cc3)c12`, the growth was 13.9% (inactive).
The same measure, in the same setting: the value for `Cc1ccc2c(n1)C(=O)C(Cl)=C(Nc1ccccc1C(C)C)C2=O` was 49.8% (inactive).
The same measure, in the same setting: the value for `Nc1cc2c(cc1Br)-c1cc(Cl)ccc1C2=O` was 97.1% (inactive); that for `Cc1nn(-c2ccccc2)c2c1N=c1s/c(=C\c3ccc(C(F)(F)F)cc3)c(=O)n1CN2` was 51.1% (inactive).
On the same count and under the same terms, the value for `COc1ccc2c(c1)/C(=C/c1sc(=S)n(Cc3ccco3)c1O)C=N2` was 51% (inactive).
As for `COc1nc2ccccc2cc1-c1nc2c(cnn2-c2ccccc2)c(=O)[nH]1`, the growth was 46.2% (inactive).
The same measure, in the same setting: with `Cc1[nH]c(C(=O)Nc2ccc(C(=O)NCCN)cc2OC(C)C)c(Cl)c1Cl` the figure was 79.5% (inactive).
On the same count and under the same terms, with `CC(C)c1cc(C(C)C)c(S(=O)(=O)Oc2ccc(NC(=O)c3ccc(Cl)cc3)cc2)c(C(C)C)c1` the figure was 15.2% (inactive); with `CN1C(=O)CNC(=O)[C@H](NC(=O)c2nc3ccccc3cc2O)CSSC[C@H]1C(=O)NCCCc1nc2ccccc2cc1O`, 67.2% (inactive).
`O=S(=O)(Nc1ccc(-c2nc(-c3cccc(OCCN4CCOCC4)c3)c(-c3ccnc(Br)c3)[nH]2)cc1)c1ccccc1`: the growth is 35.5% (inactive).
Take `COc1ccc(-c2cc3c4c(nc5ccccc5c4c2)CC(c2cc(OC)c(OC)c(OC)c2)O3)cc1` (stereo unspecified): the growth is 54.2% (inactive).
For the compound `COc1ccc(/C=N/Nc2cc(=O)[nH]c3ccc(Cl)cc23)cc1`, the growth is 20.2% (inactive).
On the same count and under the same terms, with `COc1ccc(S(=O)(=O)n2c3ccccc3n3ncc(-c4nnc(C)o4)c23)cc1` the figure was 31.7% (inactive); with `CCc1cccc2c3c(sc12)C(c1ccc(Cl)cc1)C(C#N)=C(N)O3` (stereo unspecified), 22.5% (inactive); with `Clc1ccc(C(/C=C/c2sc(Cl)nc2Cl)=N/Nc2cc(Cl)cc(Cl)c2)cc1`, 92.2% (inactive).
The same measure, in the same setting: with `NCCCNc1nc2ccccc2c2c(=O)c3cc(OC(F)(F)F)ccc3sc12` the figure was 48.3% (inactive); with `Cc1cc(-c2cc(C)c(N)cc2C)c(C)cc1N`, 101% (inactive); with `O=C(Nc1ccc(F)cc1F)c1cc(F)ccc1O`, -6.29% (active).

The subject of the next assay is NCI-H226 lung. Described as above. Conditions: 10 µM unless noted.
For the compound `NC1=NC(c2cccc(Br)c2)c2sc3ccc(Cl)cc3c2N1` (stereo unspecified), the growth is 78.4% (inactive).
The same measure, in the same setting: the value for `CCCCn1c(-c2ccc(-c3nc(-c4ccc(Cl)cc4)no3)cc2)nc(-c2ccccc2)c1-c1ccccc1` was 84.2% (inactive); that for `CCc1ccccc1-n1c(N)c(C#N)c(-c2ccc(Cl)cc2)c(C#N)c1=O` was 110% (inactive).
Same read-out and setting: with `Cc1ccc(/C=N\NC(=O)c2[nH]c3ccc(F)cc3c2-c2ccccc2)cc1` the figure was 46.4% (inactive).
The same measure, in the same setting: the value for `COc1ccc(/C=C/c2c(C(=O)/C=C/c3ccc(C(F)(F)F)cc3)c(C)nc3ccccc23)cc1` was -38.3% (active).
As for `Cc1c(C(=O)/C=C/Nc2c(Cl)cc(S(N)(=O)=O)cc2Cl)sc2nc3ccccc3n12`, the growth was 99.6% (inactive).
Still for that read-out and setting: with `CC(=O)N1N=C(c2ccc(Nc3nc(Nc4ccc(F)cc4)nc(Nc4ccc(Cl)cc4)n3)cc2)CC1c1ccc(Cl)cc1` (stereo unspecified) the figure was 83.8% (inactive); with `COc1ccccc1/C=C1\Oc2cc(OCCN3CCC(Cc4ccccc4)CC3)ccc2C1=O`, 96.9% (inactive).
As for `Cc1nc2ccccc2c(/C=C/c2ccccc2)c1C(=O)/C=C/c1ccc(C(F)(F)F)cc1`, the growth is -42.2% (active).
The same measure, in the same setting: with `Cc1[nH]c(C(=O)Nc2ccc(C(=O)N3CCNCC3)cc2OC(C)C)c(Cl)c1Cl` the figure was 97.2% (inactive); with `CN1C(=O)N(C)C2Nn3c(s/c(=C\c4ccccc4)c3=O)=NC21` (stereo unspecified), 94.2% (inactive).
`COc1ccc([C@H]2c3cc(OC)c(OC)cc3C=C(C=O)C2CO)cc1OC` (stereo partly specified): the growth is 80.8% (inactive).
As for `O=c1n(Cc2ccc3ccccc3c2)ccn1Cc1ccc2ccccc2c1`, the growth was 91.5% (inactive).
For `N/C(=N\c1nc2ccccc2s1)NC(=O)Nc1cccc2ccccc12`, the growth was 66.8% (inactive).
Still for that read-out and setting: with `O=C(N=c1oc2ccccc2cc1-c1cc2ccccc2[nH]1)Nc1ccc(Cl)cc1` the figure was 95.9% (inactive); with `Fc1cc(-c2nnc3sc(-c4ccc(Cl)cc4Cl)nn23)c(Cl)cc1Cl`, 97.6% (inactive).
Still for that read-out and setting: the value for `CSc1ccc2c(c1)c(CCN)c(C)n2Cc1ccc(Cl)c(Cl)c1` was -59.8% (active); that for `OC(c1ccccc1)C(NC(Cc1ccccc1)c1ccccc1)c1ccccc1` (stereo unspecified) was 82.1% (inactive); that for `O=C(/C=C/c1ccc([N+](=O)[O-])o1)NNC(=O)c1cc2ccccc2cc1O` was 0.682% (active).
In the case of `CCCCCCCCCCCCCCCCCCOc1ccccc1CC(=O)OCC[N+](CC)(CC)CC`, the growth is 53.7% (inactive).
Consider `Cc1c(C(=O)NCCN2CCOCC2)cn2ncnc(Oc3ccc(NC(=O)Nc4ccc(Cl)c(C(F)(F)F)c4)cc3)c12`, for which the growth is 34.2% (inactive).
For the compound `Cc1ccc2c(n1)C(=O)C(Cl)=C(Nc1ccccc1C(C)C)C2=O`, the growth is 59.1% (inactive).
Regarding `Nc1cc2c(cc1Br)-c1cc(Cl)ccc1C2=O`, the growth is 81.1% (inactive).
On to `Cc1nn(-c2ccccc2)c2c1N=c1s/c(=C\c3ccc(C(F)(F)F)cc3)c(=O)n1CN2`, for which the growth was 61% (inactive).
`COc1ccc2c(c1)/C(=C/c1sc(=S)n(Cc3ccco3)c1O)C=N2`: the growth is 71.4% (inactive).
In the case of `COc1nc2ccccc2cc1-c1nc2c(cnn2-c2ccccc2)c(=O)[nH]1`, the growth is 73.3% (inactive).
Still for that read-out and setting: the value for `Cc1[nH]c(C(=O)Nc2ccc(C(=O)NCCN)cc2OC(C)C)c(Cl)c1Cl` was 93.5% (inactive); that for `CC(C)c1cc(C(C)C)c(S(=O)(=O)Oc2ccc(NC(=O)c3ccc(Cl)cc3)cc2)c(C(C)C)c1` was 51.6% (inactive); that for `CN1C(=O)CNC(=O)[C@H](NC(=O)c2nc3ccccc3cc2O)CSSC[C@H]1C(=O)NCCCc1nc2ccccc2cc1O` was 85.8% (inactive).
On the same count and under the same terms, with `O=S(=O)(Nc1ccc(-c2nc(-c3cccc(OCCN4CCOCC4)c3)c(-c3ccnc(Br)c3)[nH]2)cc1)c1ccccc1` the figure was 48.1% (inactive); with `COc1ccc(-c2cc3c4c(nc5ccccc5c4c2)CC(c2cc(OC)c(OC)c(OC)c2)O3)cc1` (stereo unspecified), -12.5% (active).
For `COc1ccc(/C=N/Nc2cc(=O)[nH]c3ccc(Cl)cc23)cc1`, the growth was 80.4% (inactive).
The same measure, in the same setting: the value for `COc1ccc(S(=O)(=O)n2c3ccccc3n3ncc(-c4nnc(C)o4)c23)cc1` was 55.7% (inactive); that for `CCc1cccc2c3c(sc12)C(c1ccc(Cl)cc1)C(C#N)=C(N)O3` (stereo unspecified) was 41.2% (inactive); that for `Clc1ccc(C(/C=C/c2sc(Cl)nc2Cl)=N/Nc2cc(Cl)cc(Cl)c2)cc1` was 90.1% (inactive).
On the same count and under the same terms, with `NCCCNc1nc2ccccc2c2c(=O)c3cc(OC(F)(F)F)ccc3sc12` the figure was 85.7% (inactive); with `Cc1cc(-c2cc(C)c(N)cc2C)c(C)cc1N`, 103% (inactive); with `O=C(Nc1ccc(F)cc1F)c1cc(F)ccc1O`, 4.02% (active).
